From PubChem
CYP2C19 activ = activators of human cytochrome P450 2C19 | P33261 | recombinant CYP2C19, luciferin-H EGE luminescence; active compounds read high; 0 = fully inhibited enzyme, 1 = untreated enzyme | activation factor at 5 µM | 96,000 tested, under 10 active | AID 1025;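 active means activation factor of at least 2 at 5 µM in the primary screen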;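 further: 0 = wells with 2.5 mM tranylcypromine and 1 = vehicle-only wells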
CYP2C9 act = CYP2C9 (human) activation. P11712. activation factor at 5 µM. 96,000 compounds, 1.4% hits. recombinant CYP2C9, luciferin-H conversion, luminescence; active compounds read high; factor 1 = untreated enzyme, 0 = blocked;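 active means activation factor of 2 or more for CYP2C9 at a 5 µM dose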;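 further: 0 = sulfaphenazole-blocked wells and 1 = vehicle-only wells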
Target sequence (P11712 whole entry, looked up): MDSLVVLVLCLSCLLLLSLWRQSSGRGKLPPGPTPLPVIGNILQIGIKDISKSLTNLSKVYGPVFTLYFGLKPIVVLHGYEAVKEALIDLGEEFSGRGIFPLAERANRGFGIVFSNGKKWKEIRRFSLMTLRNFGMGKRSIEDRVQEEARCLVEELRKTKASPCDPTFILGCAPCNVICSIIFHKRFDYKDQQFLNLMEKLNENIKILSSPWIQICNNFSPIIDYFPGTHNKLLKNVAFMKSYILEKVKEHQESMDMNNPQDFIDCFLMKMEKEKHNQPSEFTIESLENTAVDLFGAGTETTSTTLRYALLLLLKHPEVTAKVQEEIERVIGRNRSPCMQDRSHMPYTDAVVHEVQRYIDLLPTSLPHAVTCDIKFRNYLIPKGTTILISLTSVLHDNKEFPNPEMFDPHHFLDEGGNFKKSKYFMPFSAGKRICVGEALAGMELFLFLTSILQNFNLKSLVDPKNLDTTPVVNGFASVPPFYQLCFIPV
CYP2C19 inhib = inhibitors of human CYP2C19; P33261; CYP2C19 Supersomes, luciferin-H EGE luminescence, 30 min; inhibition, % at 5 µM; 96,000 compounds, 21% hits;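 active means CYP2C19 inhibition above a set limit at 5 µM in the primary screen, cut at about 50% in these data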;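 further: plate controls were negative control wells for no effect and 2.5 mM tranylcypromine positive control for full effect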
CYP2C9 inh = blocks human cytochrome P450 2C9. CYP2C9 Supersomes, luciferin-H conversion, luminescence. inhibition, % at 5 µM. 96,000 compounds, 20% hits. AID 777;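 active means blocking of liver enzyme CYP2C9 beyond about 50% at 5 µM, limit read from the data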
PostGolgi yeast = growth inhibition of a yeast mutant, post-Golgi transport screen; post-Golgi transport phenotypic cell assay; inhibition, % at 10 µM; 98,000 compounds, 0.9% hits;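 further: yeast cells grown in 1536-well plates; yeast grown about 18 h at 30C before absorbance read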
PostGolgi ctrl = inhibits growth of the yeast control strain. inhibition, % at 10 µM. efflux-deficient yeast background strain, growth absorbance A615, 16 h. AID 738. 98,000 compounds, 5% hits
* marks the source's active call; other numbers are inactive results; / = no result given. A selection: hits, their analogues and other compounds. The true share with any hit is near 32%. Unless noted, no stated cut-off is given here; in the data, active means inhibition above about 30%; inactive means the rest.

SMILES | CYP2C19 activ | CYP2C9 act | CYP2C19 inhib | CYP2C9 inh | PostGolgi yeast | PostGolgi ctrl
CC(C)c1nnc(NC(=O)CSc2ccccc2)s1 | 0.4 | 0.4 | 63.3* | 62.3* | -13.8 | 5.7
CN(C)S(=O)(=O)c1ccc(N2CCCC2)c(C(=O)Nc2ccc(N3CCOCC3)cc2)c1 | 0.8 | 0.6 | 22.1 | 39.5 | 1.0 | 14.1
Cc1nnc2sc(-c3ccncc3)nn12 | 0.9 | 1 | 12.8 | -0.6 | -8.8 | 5.1
COc1cc(COc2ccc3c(C)c(Cc4ccccc4)c(=O)oc3c2C)cc(OC)c1OC | 0.4 | 0.3 | 58.2* | 66.1* | 2.9 | 19.9
CC(=O)OC(C(=O)NCc1ccc2c(c1)OCO2)c1ccccc1Cl (centres undefined) | 0.1 | 0.5 | 92.8* | 53.6* | -3.9 | -6.0
S=C(Nc1ccccc1)N1N=CCC1c1ccccc1 (centres undefined) | 0.3 | 0.7 | 66.5* | 26.3 | -7.6 | 12.9
COc1ccc(C2C(C#N)=C(N)Oc3n[nH]c(C)c32)cc1Cn1nc(C)c([N+](=O)[O-])c1C (centres undefined) | 0.4 | 0.5 | 56.1* | 53.9* | -0.8 | 2.4
Cc1cccc(C)c1N(CC(O)Cn1c2ccccc2c2ccccc21)S(C)(=O)=O (centres undefined) | 0.2 | 0.3 | 80.0* | 72.3* | -5.0 | 16.3
Cc1ccc(CSc2nnc(NC(=O)C3COc4ccccc4O3)s2)cc1 (centres undefined) | 1.1 | 1 | -12.3 | -2.0 | -8.3 | 2.3
O=C(CN1C(=O)c2ccccc2C1=O)Nc1ccccc1F | 0.8 | 0.9 | 21.9 | 13.7 | 3.0 | -1.4
CC(C)NC(=O)C1CCN(C(=O)C(C(=O)c2ccccc2)n2cc(Cl)ccc2=O)CC1 (centres undefined) | 1 | 1 | 1.4 | 3.7 | -6.0 | -10.9
CC(C(=O)OCc1nnc(-c2ccccc2)o1)N1C(=O)c2ccccc2C1=O (centres undefined) | 0.8 | 0.4 | 21.8 | 55.9* | 0.0 | -11.8
Cc1ccc(CN2C(=O)c3ccccc3C2C(=O)NCc2cccnc2)cc1 (centres undefined) | 0.3 | 0.5 | 71.4* | 50.9* | -2.2 | 5.3
Cc1noc(C)c1COC(=O)c1cccnc1SCC(=O)Nc1ccc2c(c1)OCO2 | 0.7 | 0.3 | 28.4 | 74.0* | 3.8 | 16.0
CCOC(=O)c1c(C)[nH]c(C(=O)OCC(=O)N2CCN(S(=O)(=O)c3ccccc3)CC2)c1C | 1 | 1 | 0.2 | -3.3 | -6.5 | 2.5
Cc1ccc(S(=O)(=O)N2CCN(S(=O)(=O)c3ccccc3)C2)cc1 | 0.4 | 0.4 | 56.2* | 57.4* | -7.9 | 17.5
Cc1ccccc1C(=O)c1cccn1CC(=O)N1CCCCCC1 | 0.7 | 0.7 | 32.8 | 32.2 | -3.1 | 15.4
O=C(NC1CCSC1=O)c1ccc(Cl)cc1 (centres undefined) | 1 | 1.1 | -2.2 | -13.3 | -12.4 | 5.5
Cc1c(C(=O)Nc2ccncc2)sc2nc(-c3ccccc3)cn12 | 0.5 | 0.2 | 47.0 | 79.2* | 5.3 | 3.5
CC(C)N=c1scc(-c2ccco2)n1/N=C/c1ccc(O)c(O)c1 | 0.9 | 0.8 | 9.5 | 24.9 | 2.9 | 55.5*
COc1ccccc1N1CCN(C(=O)C(NS(=O)(=O)c2cccs2)c2ccccc2)CC1 (centres undefined) | 0.4 | 0.6 | 62.1* | 44.2 | 2.1 | 7.1
Cc1cc(C)cc(N(CC(=O)NCCSc2ccccn2)S(=O)(=O)c2ccccc2)c1 | 0.5 | 0.4 | 49.4 | 64.2* | -3.2 | 31.0*
CCOC(=O)c1c(C)n(C)c2ccc(OC(C)C(=O)OC)cc12 (centres undefined) | 0.5 | 0.4 | 50.8* | 63.7* | -3.9 | 31.8*
Cc1n[nH]c(C)c1S(=O)(=O)N1CCOCC1 | 1.2 | 1.2 | -20.5 | -19.0 | -5.8 | 2.4
CCOc1ccccc1NC(=O)C1CCCN(S(=O)(=O)c2cccc3nsnc23)C1 (centres undefined) | 0.5 | 0.5 | 51.7* | 53.2* | -10.2 | 4.6
SMILES | CYP2C19 activ | CYP2C9 act | CYP2C19 inhib | CYP2C9 inh | PostGolgi yeast | PostGolgi ctrl
COc1cc(CC(=O)NCCc2ccc(S(N)(=O)=O)cc2)cc(OC)c1OC | 1.2 | 0.8 | -15.3 | 18.0 | 4.8 | 14.8
Cc1ccc(N2CC(C(=O)NCC3CCCO3)CC2=O)cc1Cl (centres undefined) | 1 | 2.6* | 2.1 | -161.5 | -9.1 | 1.3
Nc1cc(N)nc(SCC(=O)c2ccccc2)n1 | 1 | 1 | 1.3 | -3.3 | 2.9 | 6.4
NC(=O)c1ccc(NC(=O)CSC2=Nc3ccccc3C3CC=NN23)cc1 (centres undefined) | 1 | 0.8 | -3.6 | 21.5 | 3.6 | -5.2
Cc1cc(C(=O)NC(C)c2ccncc2)cs1 (centres undefined) | 0.6 | 0.6 | 39.4 | 44.2 | 5.0 | 4.0
Cc1cccc(N2CCN(S(=O)(=O)c3ccc4c(c3)CCN4C(=O)CCC(=O)O)CC2C)c1 (centres undefined) | 0.9 | 0.7 | 13.4 | 32.1 | -4.0 | 14.9
CC(=O)N1C(=O)C2(C(C#N)=C(N)Oc3n[nH]c(-c4ccccn4)c32)c2ccccc21 (centres undefined) | 0.9 | 0.9 | 10.0 | 10.6 | -0.3 | 15.4
Cc1c(C(=O)OC2CCCCC2)sc2nc[nH]c(=O)c12 | 0.5 | 0.6 | 49.1 | 39.5 | 2.7 | 59.3*
CC(=O)c1cccc(NC(=S)NC(=O)CC(C)C)c1 | 0.8 | 0.4 | 15.7 | 55.8* | -1.3 | 5.8
Cc1ccc2nsnc2c1S(=O)(=O)N1CCOCC1 | 0.8 | 1 | 15.4 | -0.5 | 19.8 | 0.0
O=C(Nc1ccc(Cl)cc1)Nc1ccc(N2CCOCC2)cc1 | 1.1 | 1.1 | -8.5 | -5.8 | -7.5 | 0.3
CCC(CC)NC(=O)Cc1ccccc1OC | 0.2 | 0.9 | 77.9* | 11.8 | 1.8 | 1.4
O=C(Nc1nc2ccccc2[nH]1)c1ccc(F)cc1 | 0.7 | 0.9 | 33.3 | 14.3 | 0.6 | 5.5
CCN1CCN(c2nc(-c3cccnc3)nc3ccccc23)CC1 | 1 | 1 | -1.8 | 2.7 | 3.8 | 2.5
COc1ccc(Cl)cc1C(=O)Nc1ccc2c(c1)OCO2 | 0.4 | 3.3* | 59.3* | -231.7 | -13.5 | 13.3
CCOC(=O)N1CCN(c2nc(-c3ccc(Cl)cc3)cs2)CC1 | 0.8 | 1 | 17.2 | -1.1 | -0.9 | 7.2
Cc1ccc(N(CC(=O)N2CCc3ccccc32)C2=NC(=O)CS2)cc1 | 0.4 | 0.3 | 56.0* | 67.4* | -0.3 | 5.5
CCn1c2ccccc2c2cc(NC(=O)c3ccco3)ccc21 | 0.5 | 1.4 | 45.3 | -40.2 | 5.7 | 19.4
O=C(O)C1CCCCC1C(=O)NCCCN1CCOCC1 (centres undefined) | 0.9 | 1 | 12.1 | -0.4 | -9.4 | 15.4
COc1ccc(-n2c(C)c(C(C)=O)c(C(C)=O)c2C)cc1 | 0.7 | 1 | 26.7 | 0.2 | -6.8 | 12.2
C=CCn1c(SCC(=O)NC(=O)NCc2ccco2)nc2sc(C)c(C)c2c1=O | 0.8 | 0.7 | 18.8 | 26.6 | -8.5 | -0.2
COc1ccc2cc(S(=O)(=O)N3CCOCC3)ccc2c1 | 0.2 | 0.9 | 79.3* | 13.7 | 8.3 | 5.1
COCc1cc(=O)n2[nH]c(C)nc2n1 | 1 | 1.1 | 0.2 | -9.5 | -7.9 | 1.8
O=C(Nc1cccc2ncccc12)c1cccnc1 | 1.1 | 1.3 | -6.8 | -26.3 | -4.3 | 5.6
C(#CCN1CCOCC1)COCCCOC(c1ccccc1)c1ccccc1 | 0.4 | 0.3 | 59.0* | 69.5* | 4.3 | 22.1
CC(=O)C1=C(O)C(=O)N(Cc2ccco2)C1c1ccc2c(c1)OCO2 (centres undefined) | 1 | 1.1 | -4.5 | -7.3 | 9.9 | 6.0
